Sampled rows, rich in hits. Any-hit rate of the full collection: about 9.4%.
Pf growth 48h – inhibits P. falciparum growth in the first generation, 48 h. 310,000 compounds, 5.9% hits. Potency, µM (highest dose often 28.7 µM), for the others: at the highest dose activity change, negative = inhibition, hits mostly inhibitors. P. falciparum luciferase growth in erythrocytes, 48 h. AID 504832; note: % is set by controls: 0 for no effect and ±100 for the full control effect
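Firefly luciferase activity from engineered P. falciparum reports growth; inhibitors lower the luminescent signal. Cultures contained 2% hematocrit erythrocytes at 0.1% final parasitemia.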
AMA1-RON2 inh – AMA1-RON2 (P. falciparum) interaction inhibition; Potency, µM (titrated, usually from 58.2 µM), for inactives: at the top dose activity change, negative = inhibition, most hits filed as inhibitors; AID 720542; AlphaScreen AMA1-biotinylated RON2 peptide binding; 360,000 compounds, 0.2% hits;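 note: 0% = vehicle wells and -100% = peptide control; nearly all actives have a fitted effect of over 45% in size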
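AMA1 (3D7) with his tag at 25 nM final met compounds first, then biotinylated RON2 peptide at 25 nM; detection used donor plus acceptor beads, 10 µg/mL apiece, read by AlphaScreen after 30 min at room temperature.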
SARS PLpro yeast – inhibitors of SARS-CoV papain-like protease in yeast. S. cerevisiae expressing SARS-CoV PLpro, growth rescue. Potency, µM (highest dose often 32.9 µM), for inactives: at the highest dose activity, positive = growth rescue, hits mostly activators. 330,000 compounds, 0.19% hits; calls by dose curve; note: 0% is about no effect; nearly all actives have a fitted effect of over 55% in size
Pf growth 96h – inhibits malaria parasite growth, 96 h; Potency, µM (top dose mostly 28.7 µM), for inactives: at the top dose activity change, negative = inhibition, most hits filed as inhibitors; AID 504834; P. falciparum luciferase reporter growth, 96 h; 320,000 compounds, 6.9% hits; note: % is set by controls: 0 for no effect and ±100 for the full control effect
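Erythrocytes infected with luciferase-expressing P. falciparum were dispensed at 2% hematocrit and 0.05% parasitemia (final), then incubated with compounds 96 hours at 37 C in 5% CO2. Luminescence after detection reagent addition reported growth.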
An asterisk follows results filed as active; ? = inconclusive; · = no result given. Unless noted, calls come from the whole dose curve; as a rule, active = well fitted curve in the direction sought with a large enough effect; inconclusive = small, poorly fitted or top-dose-only effect, or another doubt; inactive = no such curve, though single readings can be large; an effect the other way counts as inactive or inconclusive. Potency is the fitted concentration of half-maximal effect.

SMILES	Pf growth 48h	AMA1-RON2 inh	SARS PLpro yeast	Pf growth 96h
CCC(=NCc1cc(OC)cc(OC)c1)c1c(O)n(C)c(=O)n(C)c1=O	·	-1%	3%	20%
Cc1ccccc1-c1cc2nc(NCc3ccccc3)n(C)c(=O)c2s1	·	0%	·	·
Cn1cnc2c(cnn2-c2ccccc2)c1=O	38%	-2%	1%	56%
COc1ccc(OC(C)C(=O)Nc2ccccc2C(F)(F)F)cc1 (stereo not drawn)	10%	-5%	5%	79%
COc1ccc(C(=O)O)cc1NCc1cccnc1	3%	5%	4%	6%
COC(=O)c1ccc2c(=O)n(Cc3ccc(C(=O)NCCCN4CCOCC4)cc3)c(=S)[nH]c2c1	?	42%	0%	6%
CCCCC(=O)Nc1nc2ccc3nc(C)sc3c2s1	?	14%	-16%	10µM*
Cc1ccc(N(C(C)C(=O)N2CCOCC2)S(C)(=O)=O)cc1C (stereo not drawn)	?	11%	-1%	9.3µM*
COc1ccc(-c2nnc(SCC(=O)N3CCOCC3)o2)cc1OC	11%	1%	-2%	12µM*
Cc1cc(NC(=O)Cn2nc(C(F)(F)F)c3c2CCC3)n(-c2ccccc2)n1	·	48%	-5%	·
NS(=O)(=O)c1ccc(CCNC(=O)c2cccc3ccccc23)cc1	2%	42%	-3%	-11%
S=C(c1cn(CCOc2cccc3ccccc23)c2ccccc12)N1CCCC1	13µM*	4%	18%	?
CCCn1ncc(CN2CCC(CO)(Cc3ccc(OC)cc3)CC2)c1C	-3%	-11%	0%	0.37µM*
Cc1ccc(NC(=O)Cn2cccc2)c(C)c1	·	-13%	17%	13µM*
CN1CCN(c2ccc(-c3cc(O)c4ncccc4c3)cc2)CC1	2.6µM*	·	-9%	2.6µM*
CCOC(=O)N1CCN(C(=O)CN(C)S(=O)(=O)c2ccc3c(c2)c(=O)n(C)c(=O)n3C)CC1	-26%	6%	-4%	?
CCN(CC)CCNC(=O)c1ccc2c(c1NCCO)C(=O)c1ccccc1C2=O	2.6µM*	-16%	-1%	4.7µM*
COc1ccc(NC(=O)c2cc(C(C)C)on2)c(OC)c1	225%	0%	-13%	?
COc1ccc(C(=O)Nc2ccc3c(c2)CCCN3C(=O)c2cccs2)c(OC)c1	?	-6%	-11%	15µM*
C=CCOC(=O)C1=C[C@@H](c2ccc(C(F)(F)F)cc2)[C@H](CCCO)[C@@H](OCC)O1	1.2µM*	3%	0%	2.1µM*
COCCn1c(C(=O)N2CCCC2)cc2c1C[C@H]1CN(C(=O)c3ccccc3)[C@@](Cc3ccc(F)cc3)(C(=O)OC)[C@@H]21	1.7µM*	-2%	14%	4.7µM*
Cc1noc(C)c1COc1ccc(C(=O)OCC(=O)Nc2cccc(S(=O)(=O)N3CCOCC3)c2)cc1	-29%	2%	-20%	5.2µM*
COc1ccc(C(=O)N/N=C(\C)c2ccc3c(c2)C2C=CCC2C(c2ccccc2)N3)cc1 (stereo not drawn)	1µM*	-8%	5%	47%
N=c1c(C(=O)NC2CCCC2)cc2c(=O)n3ccccc3nc2n1CC1CCCO1 (stereo not drawn)	13µM*	-8%	2%	?
CC(=O)C1=NN(c2ccccc2)C(c2cccs2)N1c1ccc(N(C)C)cc1 (stereo not drawn)	·	?	-10%	2.1µM*
SMILES	Pf growth 48h	AMA1-RON2 inh	SARS PLpro yeast	Pf growth 96h
Cc1ccc(S(=O)(=O)c2cnc(-c3ccccc3)nc2N2CCN(C)CC2)cc1	?	-10%	-1%	10µM*
Cc1cccc(-n2ncc(C(=O)NC3CCCC3)c2C2CCN(C(=O)OC(C)(C)C)CC2)c1	1.5µM*	10%	1%	?
Cc1noc(C)c1COC(=O)c1cccc(S(=O)(=O)N2CCOCC2)c1	?	-17%	-1%	3%
CC(=O)Nc1ccc(Nc2cc(C)c3ccccc3n2)cc1	-8%	5%	-2%	?
CC(C)CN(C(=O)COC(=O)c1c(Cl)ccc(Cl)c1Cl)C1CCS(=O)(=O)C1 (stereo not drawn)	?	-10%	1%	12µM*
O=C(Cc1ccc(Cl)cc1)NCC(=O)N1CCCCC1	31%	5%	0%	-2%
CCCNC(=O)/C=C/c1ccc(C(C)C)cc1	?	-6%	-22%	13µM*
CCc1cc(C(=O)OC)c(NC(=O)CN2CCN(C(=O)C3CCCO3)CC2)s1 (stereo not drawn)	?	1%	-5%	0.66µM*
CCN(CC)CCNC(=O)C(Cl)=C1C(Cl)=C(Cl)C(Cl)=C1Cl	·	9%	·	·
COc1cc(-c2ccc(N)c(OC)c2)ccc1N	41%	-20%	-19%	44%
Fc1ccc(/C=N/N2CCN(Cc3ccccc3)CC2)cc1	19%	?	-3%	9.3µM*
COc1ccc(OC)c(-c2cc(-c3cccnc3)nc(N)c2C#N)c1	?	14%	-1%	9.3µM*
CCc1ccc(NC(=O)CSc2ccc(-c3sc(C)nc3C)nn2)cc1	-11%	-15%	3%	?
O=C(N/N=C/c1ccccc1)NC1CCCCC1	59%	-5%	-18%	33%
Cc1[nH]c2ccccc2c1C(=O)CN1CCCCC1C (stereo not drawn)	-5%	-7%	8%	15µM*
O=C(CC1SC(=Nc2ccccc2)N(Cc2ccccn2)C1=O)Nc1ccc(Br)cc1 (stereo not drawn)	-71%	27%	11%	?
COc1ccccc1CCC(=O)OCC(=O)c1c(N)n(CC(C)C)c(=O)n(C)c1=O	-11%	65%	-5%	?
CCCCOc1ccc(C2C3CN(C(=O)OCC)CC=C3C(C#N)=C(N)C2(C#N)C#N)cc1OC (stereo not drawn)	12µM*	4%	-17%	·
COc1cc2nc(N3CCN(c4cc(C)ccc4C)CC3)nc(N)c2cc1OC	1.9µM*	-19%	-4%	0%
CCOC(=O)c1sc(NC(=O)CC(C)c2ccccc2)nc1C (stereo not drawn)	-40%	-4%	9%	70%
O=C(CSCc1c(Cl)cccc1Cl)NCc1ccco1	?	-8%	13%	13µM*
Cn1c(=O)c2c(nc(NCc3ccccc3)n2Cc2ccc(F)cc2)n(C)c1=O	?	·	-1%	15µM*
N#CCCN1CCN(CCC#N)CC1	8%	11%	3%	19%
COc1ccccc1C(=O)NCCC(=O)N1CCCCC1	41%	-2%	0%	26%
N#CC(C#N)=C1C=C2C=C(N3CCCCC3)CCC2CC1 (stereo not drawn)	-2%	?	-8%	1%
Cc1ccc(-n2c(C)cc(/C=N/NC(=O)c3ccncc3)c2C)cc1	?	14%	2%	?
CCOC(=O)c1cnc2ccc(OCC)cc2c1NCc1cccnc1	?	7%	-13%	6.6µM*
CSc1c(CC(=O)Nc2ccccc2)n(Cc2ccccc2)c2ccccc12	12µM*	4%	10%	?
